This note sets out measurements from PubChem BioAssay (NCI).

About 83,000 compounds went through this panel and 20% of them were active in at least one assay; those are over-represented in the sample as a whole.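 Treatment: one concentration, 48 hours, 96-well format. Scoring: percent growth, with anything below 10 considered active.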 Values without a mark were called inactive. Calls of active or inactive are those of the source.

The assay concerns MDA-MB-468 breast. As to the kind of experiment: NCI-60 one-dose screen, 48 h (100 = growth as untreated, 0 = no growth, -100 = all killed). The conditions noted are these: 10 µM unless noted.
With `COc1ccc(/C=N/C2=NNC(C)(c3ccccc3O)N2C(Cc2c[nH]c3ccccc23)C(=O)O)cc1` (stereo not drawn), the growth is -3.81% (active). For `COc1ccc(/C(C)=C(\c2ccc(Cl)cc2)c2ccc(OCCN3CCCCC3)cc2)cc1` the value was 55.5%; for `Cn1c2ccccc2c2c3c(c4c5ccccc5n(C)c4c21)C(=O)OC3`, 101%. For `CC(C)C1=NOC(=O)C1=Cc1cn(-c2ccccc2)nc1-c1cccc([N+](=O)[O-])c1` the value was 86.6%. For `CN1CCN(Cc2ccc(NC(=O)c3cncc(C#Cc4c(N)ncc5c(F)cccc45)c3)cc2C(F)(F)F)CC1` the value was -82% (active); for `C/C=C/C1=CN2C(=O)c3cc(OC4OC(C)C(NC)C(C)(O)C4O)c(C)c(O)c3N=C[C@@H]2C1` (stereo partly drawn), -57.5% (active); for `CC(=O)NC1(C(=O)O)CCCC1`, 116%. Consider `C#C[C@]1(O)CC[C@H]2[C@@H]3CC=C4c5nc(Nc6ccccn6)sc5CC[C@]4(C)[C@H]3CC[C@@]21C`, for which the growth is 14.2%. In the case of `NS(=O)(=O)c1ccc(N2N=C(c3ccc(Br)cc3)CC2c2cn(-c3ccccc3)nc2-c2ccc(Cl)cc2)cc1` (stereo not drawn), the growth is 112%. Regarding `Cn1ccnc1C(=O)/C=C/c1ccc(NC(=O)c2ccc(F)cc2)cc1`, the growth was 11.8%. `CCN(CC)CCNc1ccc(C)c2sc3cc(Cl)ccc3c(=O)c12`: the growth was 14.4%. Under `CC(=O)Oc1ccc(C(OC(C)=O)OC(C)=O)cc1` stands 109%; under `COc1cccc(-c2nn(-c3ccccc3)cc2-c2ccnc(-c3cccnc3)c2)c1`, 80.4%.
